This note sets out measurements from PubChem BioAssay (NCI).

The panel holds about 83,000 compounds, 20% with a hit somewhere; the sample as a whole holds those more often.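 Cell lines were cultured in 96-well plates, exposed to a single compound concentration, and assessed for percent growth 48 hours later.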 Unmarked numbers belong to inactive results. Active and inactive are the calls of the source. Rule for the calls: active = growth percent below 10; inactive = the rest.

What all share (experiment): NCI-60 one-dose screen, 48 h (100 = growth as untreated, 0 = no growth, -100 = all killed)
Holding throughout (conditions): 10 µM

The test system of assay [1] is T-47D breast.
In assay [2] the test system is BT-549 breast.
For assay [3], the system named is MDA-MB-435 melanoma.
For assay [4], the system named is SW-620 colon.
In assay [5] the test system is MCF7 breast.
The subject of assay [6] is HCT-116 colon.
Assay [7] deals with HCC-2998 colon.
For assay [8], the system named is KM12 colon.

Turning to `Cc1cc(NC(=O)c2ccc(C)c(Nc3nccc(-c4cccnc4)n3)c2)cc(-n2cnc(C)c2)c1`, the growth is -4.71% (active) in assay [1]; 41.1% in assay [2]; 12.2% in assay [3]; 50.2% in assay [4]; 24.4% in assay [5]; -64.1% (active) in assay [6]. Besides, the growth in assay [7] is 70.8%; in assay [8], 35.1%.
On to `CC(=O)N[C@H](C(=O)N[C@@H](CCCNC(=N)N)C(=O)N[C@@H](CCCCN)C(=O)N[C@@H](CCCNC(=N)N)C(=O)N[C@]1(C)CCC/C=C\CCC[C@@](C)(C(=O)N[C@@H](CC(C)C)C(=O)N[C@@H](CC(C)C)C(=O)N[C@@H](CCC(N)=O)C(=O)N[C@@H](CCC(=O)O)C(=O)N[C@@H](CCCNC(=N)N)C(=O)N[C@@H](CCC(=O)O)C(=O)N[C@@H](CC(C)C)C(=O)N[C@H](C(=O)N[C@@H](CCC(=O)O)C(N)=O)C(C)C)NC(=O)[C@H](CCCNC(=N)N)NC(=O)[C@H](CC(C)C)NC1=O)C(C)C`, for which the growth in assay [1] was 92.4%; in assay [2], 102%; in assay [3], 110%; in assay [4], 113%; in assay [5], 102%; in assay [6], 105%. Besides, the growth is 109% in assay [7] and 105% in assay [8].
Take `CC(C)(C)OC(=O)CN1CCc2c(sc3ncnc(N/N=C/c4ccccc4Br)c23)C1`: the growth in assay [1] was 47.3%; in assay [2], 82.9%; in assay [3] it was 80.5%; in assay [4], 60.6%; in assay [5], 3.49% (active); in assay [6] it was 48.7%. For the same molecule, the growth was 76.3% in assay [7] and 80% in assay [8].
Regarding `CC(C)(C)c1ccc(S(=O)(=O)N[C@H]2CC[C@H]3[C@@H]4CCc5cc(O)c([N+](=O)[O-])cc5[C@H]4CC[C@]23C)cc1`, the growth in assay [1] is 46.6%; in assay [2], 67.7%; in assay [3], 80.3%; in assay [4] it was 89.9%; in assay [5] it was 54.1%; in assay [6], 32.6%. Also, the results for the growth in assay [7] and in assay [8] were 92.5% and 77.1%, respectively.
Consider `NC1=NC(c2ccccc2)C2=C(N1)/C(=C/c1ccccc1)CCC2` (centres undefined), for which the growth in assay [1] was 93.1%; in assay [2], 112%; in assay [3], 36.8%; in assay [4], 72.8%; in assay [5], 38.6%; in assay [6], -53.1% (active). For the same molecule, the growth in assay [7] was 48.5%; in assay [8] it was 47%.
With `Oc1ccc(-c2[nH]c3ccccc3c2-c2nc3ccccc3o2)cc1`, the growth in assay [1] is 40%; in assay [2] it was 64.7%; in assay [3], 0.478% (active); in assay [4], 40.9%; in assay [5], 24.1%; in assay [6], 23.7%. Also, the growth in assay [7] is 58.5%; in assay [8] it was 21%.
For the molecule `COc1cc2c(Nc3ccc(-c4ccc(N)cc4)cc3)ncnc2c(OC)c1OC`, the growth in assay [1] was 83%; in assay [2], 85.5%; in assay [3], 7.13% (active); in assay [4], 14.4%; in assay [5], 36.1%; in assay [6] it was 58.3%. In addition, the growth in assay [7] is 4.99% (active); in assay [8], 3.42% (active).
As to `CCCCCC(=O)O[C@]1(C(C)=O)CCC2C3CCC4=CC(=O)CC[C@]4(C)C3CC[C@@]21C` (some centres undefined), the growth in assay [1] was 28.6%; in assay [2], 31.1%; in assay [3], 28.4%; in assay [4] it was 29.5%; in assay [5] it was 13.4%; in assay [6], 11.5%. Moreover, the growth in assay [7] is 26.2%; in assay [8], 28.7%.
For the molecule `COc1cc(C(=O)n2nc(-c3cc(OC)c(OC)c(OC)c3)nc2N)cc(OC)c1OC`, the growth in assay [1] was 77.1%; in assay [2], 100%; in assay [3], 95.8%; in assay [4] it was 99.9%; in assay [5] it was 88.3%; in assay [6], 91.1%. For the same molecule, the growth in assay [7] was 94.9%; in assay [8] it was 102%.
Turning to `COc1cc(C(=O)N2CCN(c3cc4c(cc3F)c(=O)c(C(=O)NO)cn4C3CC3)CC2)cc(OC)c1OC`, the growth was 82.7% in assay [1]; 105% in assay [2]; 105% in assay [3]; 99% in assay [4]; 99% in assay [5]; 105% in assay [6]. For the same molecule, the growth in assay [7] is 110%; in assay [8], 104%.
On to `COc1cccc2ccc(CC(O)(c3ccccc3)c3ccccc3)nc12`, for which the growth in assay [1] was 43.7%; in assay [2], 94.1%; in assay [3], 106%; in assay [4] it was 98.7%; in assay [5], 24.6%; in assay [6], 77.1%. In addition, the growth in assay [7] was 97.1%; in assay [8], 67.3%.
Consider `C=C(C)[C@@H]1CC[C@]2(COCCC#N)CC[C@]3(C)[C@H](CC[C@@H]4[C@@]5(C)Cc6c([nH]c7ccccc67)C(C)(C)[C@@H]5CC[C@]43C)[C@@H]12`, for which the growth in assay [1] was 81.8%; in assay [2] it was 95.3%; in assay [3], 95.8%; in assay [4], 92.6%; in assay [5] it was 81.1%; in assay [6], 82%. Further, the growth was 104% in assay [7] and 95.8% in assay [8].
On to `C/C(=C/CCC(C)[C@@H]1CC[C@]2(C)C3=C(CC[C@@]12C)[C@@]1(C)CCC(=O)C(C)(C)[C@@H]1CC3)C(=O)O` (some centres undefined), for which the growth in assay [1] is -48.9% (active); in assay [2], -90.8% (active); in assay [3], -75% (active); in assay [4] it was -85.2% (active); in assay [5], -54.8% (active); in assay [6] it was -93.1% (active). For the same molecule, the growth in assay [7] is -85.3% (active); in assay [8], -87.6% (active).
With `N#Cc1c(N)nc(-c2cc(F)cc(C(F)(F)F)c2)nc1-c1ccccc1F`, the growth was 49% in assay [1]; 58.9% in assay [2]; 85.7% in assay [3]; 63.4% in assay [4]; 73.6% in assay [5]; 26.2% in assay [6]. Besides, the growth was 75.6% in assay [7] and 79.7% in assay [8].
Take `Cc1cc(CC(C)CC(C)(C)C)n(O)c(=O)c1` (centres undefined) (tested in a mixture with another compound): the growth was 28.1% in assay [1]; 29.4% in assay [2]; 22.2% in assay [3]; 34.4% in assay [4]; 17.5% in assay [5]; 22.9% in assay [6]. For the same molecule, the figures for the growth in assay [7] and in assay [8] were 57.5% and 27.4%, respectively.
Turning to `CC(=O)O[C@@]12CO[C@@H]1C[C@H](O)[C@@]1(C)C(=O)[C@H](O)C3=C(C)[C@@H](OC(=O)[C@H](O)[C@@H](NC(=O)OC(C)(C)C)c4ccccc4)C[C@@](O)([C@@H](OC(=O)c4ccccc4)C12)C3(C)C` (some centres undefined), the growth in assay [1] is 65.2%; in assay [2] it was 42.8%; in assay [3], -11.7% (active); in assay [4], 48.1%; in assay [5] it was 16.1%; in assay [6], 34.6%. Besides, the growth was -18.8% (active) in assay [7] and 29.6% in assay [8].
In the case of `CCn1c(SCc2ccc(C)cc2)nnc1-c1nn(-c2ccc(Cl)cc2Cl)c(-c2ccc(Cl)cc2)c1C`, the growth was -8.15% (active) in assay [1]; -7.34% (active) in assay [2]; 19.7% in assay [3]; 20.4% in assay [4]; 4.46% (active) in assay [5]; 1.74% (active) in assay [6]. The growth in assay [7] is 23.4%; in assay [8] it was 15.8%.
For `CCOC(=O)/C(=C(\C)N)C1CC(=O)NC1=O` (centres undefined), the growth in assay [1] is 110%; in assay [2], 87.3%; in assay [3], 100%; in assay [4], 96.8%; in assay [5], 91%; in assay [6] it was 107%. The values for the growth in assay [7] and in assay [8] were 103% and 121%, respectively.
Take `O=S(=O)(O)c1cccc(Nc2ccc3ccccc3c2)c1`: the growth in assay [1] was 89.9%; in assay [2], 98.4%; in assay [3], 106%; in assay [4] it was 93.2%; in assay [5], 99.5%; in assay [6], 90.5%. Besides, the growth in assay [7] was 104%; in assay [8] it was 90.6%.
Consider `CCOC(=O)CSc1nc(-c2cc(OC)ccc2OC)cc(-c2ccc(OC)cc2)c1C#N`, for which the growth in assay [1] was 65.6%; in assay [2] it was 86%; in assay [3] it was 86.6%; in assay [4] it was 92.1%; in assay [5], 71.7%; in assay [6] it was 67.3%. Further, the values for the growth in assay [7] and in assay [8] were 85.5% and 71.3%, respectively.
As to `NC1=CC(=O)C(=O)c2cccnc21`, the growth in assay [1] is 97.9%; in assay [2] it was 86%; in assay [3] it was -82.8% (active); in assay [4], 73.8%; in assay [5] it was 52.5%; in assay [6], 86.6%. The growth is 83% in assay [7] and 76.7% in assay [8].
For the molecule `CCOc1ccccc1/C=N\N=C\c1ccccc1O`, the growth is 78.5% in assay [1]; 84.2% in assay [2]; 107% in assay [3]; 105% in assay [4]; 84.2% in assay [5]; 98.8% in assay [6]. For the same molecule, the growth is 102% in assay [7] and 95.3% in assay [8].
With `COc1cc(-c2nn(-c3cccc(NC(=O)CCNc4ccc(N5CCOCC5)cc4)c3)cc2-c2ccncc2)ccc1Cl`, the growth was 15.2% in assay [1]; 19.8% in assay [2]; 14.3% in assay [3]; 18.6% in assay [4]; 7.35% (active) in assay [5]; 5.29% (active) in assay [6]. The growth was 43.3% in assay [7] and 20.4% in assay [8].
On to `CO[C@H]1CC(O[C@@H]2/C(C)=C/C[C@@H]3C[C@@H](C[C@]4(C=C[C@H](C)[C@@H](C5CCCCC5)O4)O3)OC(=O)[C@@H]3C=C(C)[C@@H](O)[C@H]4OC/C(=C\C=C\[C@@H]2C)[C@]43O)O[C@@H](C)C1O[C@H]1C[C@H](OC)[C@@H](O)[C@H](C)O1` (some centres undefined), for which the growth is -51.2% (active) in assay [1]; -68.9% (active) in assay [2]; -97.1% (active) in assay [3]; -92.7% (active) in assay [4]; -24.1% (active) in assay [5]; -98.1% (active) in assay [6]. Moreover, the growth in assay [7] is -92.3% (active); in assay [8] it was -88.6% (active).
Consider `Cc1ccc(/C=C2/C(=O)N(C)c3ccc(S(=O)(=O)Nc4ccc(C(C)(C)C)cc4)cc32)s1`, for which the growth was 80.5% in assay [1]; 97.1% in assay [2]; 83.1% in assay [3]; 96.7% in assay [4]; 72.4% in assay [5]; 55.4% in assay [6]. In addition, the growth in assay [7] was 87.8%; in assay [8] it was 82.4%.
Consider `Clc1nc2ccccc2cc1Cn1nnc(Cc2ccccc2)n1`, for which the growth in assay [1] was 26.1%; in assay [2], 38.9%; in assay [3], 65.3%; in assay [4], 86.6%; in assay [5], 45.8%; in assay [6], 35.1%. In addition, the growth was 81.3% in assay [7] and 66.3% in assay [8].
As to `NS(=O)(=O)Oc1ccc(-c2ccc3sccc3c2)cc1`, the growth is 105% in assay [1]; 91.1% in assay [2]; 104% in assay [3]; 99.9% in assay [4]; 120% in assay [5]; 95.3% in assay [6]. The growth was 99.2% in assay [7] and 101% in assay [8].
As to `c1cncc(-c2csc(-c3c[nH]c4ccccc34)n2)c1`, the growth was 64.1% in assay [1]; 89.2% in assay [2]; 86.9% in assay [3]; 102% in assay [4]; 77.3% in assay [5]; 82.6% in assay [6]. In addition, the growth in assay [7] is 107%; in assay [8], 81.8%.
